Rows were chosen to be rich in hits. Some 13% of all compounds tested hit in one or more screens of this group.
Shiga inhibitor – blocks Shiga toxin action in Vero cells | Vero cells, Shiga toxin protein synthesis inhibition reporter | inhibition, % at 38.7 µM | actives 9.2% (n = 290,000); in the data active = inhibition mostly above about 28%, no sharp cut-off; inactive = mostly below about 43%
FMDV antiviral – foot and mouth disease virus antiviral activity; Potency, µM (doses to about 57.9 µM), hits mostly inhibitors; FMDV antiviral cell-based qHTS; actives 1.2% (n = 410,000); calls by dose curve; tested in HEK293T cells; also: read-out not given here; nearly all actives have a fitted effect of over 45% in size
LASV entry inh – Lassa virus entry inhibition; Lassa virus pseudotype entry inhibition, cell reporter; Potency, µM (highest dose often 37.9 µM), hits mostly inhibitors; actives 1.2% (n = 300,000); AID 540256; calls by dose curve; tested in HEK293 cells; also: nearly all actives have a fitted effect of over 50% in size
Cycloheximide cs – affects cycloheximide protein synthesis inhibition readout, counter-screen; AID 2314; cell reporter, cycloheximide protein synthesis inhibition counterscreen; max response, %; actives 12% (n = 300,000); in the data active = max response mostly above about 13%, no sharp cut-off; inactive = mostly below about 14%; also: read at 38.3 µM for the half of the compounds with a filed dose
MARV entry inh – Marburg virus entry inhibition; Marburg virus pseudotyped entry inhibition, cell reporter; Potency, µM (top dose mostly 37.8 µM), actives largely listed as inhibitors; actives 1.8% (n = 300,000); AID 540276; calls by dose curve; tested in HEK293 cells
HCV inh – HCV inhibition; Huh7.5.1 HCVcc-Cre infection, luciferase reporter, 44 h; Potency, µM (series often up to 41.8 µM), hits mostly inhibitors; actives 3.4% (n = 340,000); AID 651820; active = well fitted inhibition curve with a large enough effect; inconclusive = small, poorly fitted or top-dose-only effect, or another doubt; inactive = no such curve, though single readings can be large or run the other way
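Whole-lifecycle infectious HCVcc-Cre system; cells 1,000/well, compound then virus (~0.5 moi) added 4 h after plating, 44 h culture. Luciferase read 15 sec following 15 min substrate incubation, room temp.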
A number is an active result; n = inactive; u = inconclusive; x = not tested or not shown.

SMILES	Shiga inhibitor	FMDV antiviral	LASV entry inh	Cycloheximide cs	MARV entry inh	HCV inh
CC1=NNC(=O)C1Cc1ccc(F)cc1 (stereo not drawn)	n	n	u	n	n	n
Fc1cccc(NC(=S)NNc2c3ccccc3nc3ccccc23)c1	n	u	u	n	n	4.5µM
CCC(C)C(NC(=O)C1CCC(C)CC1)C(=O)NCCc1ccc(S(N)(=O)=O)cc1 (stereo not drawn)	n	n	x	n	x	n
CC1=NN(c2ccccc2)C(=O)C1C=Nc1ccc(N(C)C)cc1 (stereo not drawn)	39	n	n	17	n	n
O=C(CSC1=NCCS1)Nc1cccc2ccccc12	n	n	n	n	n	n
CCCCC(=O)OCC(=O)C1(O)Cc2c(O)c3c(c(O)c2C(OC2CC(NC(=O)C(F)(F)F)C(O)C(C)O2)C1)C(=O)c1c(OC)cccc1C3=O (stereo not drawn)	x	n	u	x	u	3.55µM
Cc1csc(NC(=O)CCNC(=O)c2ccc([N+](=O)[O-])cc2)n1	n	n	n	n	n	n
Cc1oc(/N=C/c2ccc3c(c2)OCO3)c(C#N)c1C	n	n	n	n	n	n
CCc1nc(C)cc2c1sc1ccccc12	n	n	n	19	n	u
CCC(CC)C(=O)Nc1cccc(-c2nc3cccnc3s2)c1	x	n	n	x	u	x
COc1ccc(-c2nnc(-c3ccc(OCC(C)C)cc3)o2)cc1	n	n	n	n	n	n
CSc1ccccc1OCc1cc(C(=O)NCC(C)Oc2cccnc2)no1 (stereo not drawn)	x	n	x	x	x	x
Cc1ccccc1NC(=NCCCN1CC1)Nc1ccccc1C	x	n	13µM	x	2.2µM	u
O=C(Nc1ccc2ccccc2c1)c1ccc(Cl)cc1Cl	32	n	x	26	x	u
Cc1cccc(S(=O)(=O)N(C)C[C@H]2OCc3cnnn3CCCC(=O)N([C@H](C)CO)C[C@@H]2C)c1	x	n	x	x	x	x
Cn1nnnc1SCC(=O)Nc1ccc(Cl)cn1	n	n	u	n	n	n
O=C(CCS(=O)(=O)c1nc(-c2cccs2)cc(C(F)(F)F)n1)Nc1cccc(O)c1	x	22µM	n	x	u	x
N#Cc1ccc(-c2cccnc2)nc1SCc1ccc(Cl)c(Cl)c1	n	n	n	n	n	11µM
CC1(C)COC(/C=C/c2ccc([N+](=O)[O-])cc2)=N1	83.9	n	u	55.7	u	u
Cc1cc(C)cc(NC(=O)c2cnn(-c3ccc(C)c(C)c3)c2C2CCNCC2)c1	x	n	u	x	x	x
CCS(=O)(=O)c1ncc(Cl)c(C(=O)Nc2ccc(S(=O)(=O)N3CCC(C)CC3)cc2)n1	n	14µM	u	n	u	u
CC(=O)N1CN2CN(C(C)=O)CC(C(=O)c3ccc([N+](=O)[O-])cc3)(C2)C1	n	n	n	n	n	n
O=C(Nc1ccccc1)c1ccc(CSc2ccccn2)cc1	63	n	u	36	u	u
COc1cc(CNC2CCCCCCC2)cc(Cl)c1OCC(N)=O	n	n	x	n	x	n
Cc1nc([N+](=O)[O-])c(Br)n1CC(=O)c1ccc(Br)cc1	n	13µM	n	n	u	u
SMILES	Shiga inhibitor	FMDV antiviral	LASV entry inh	Cycloheximide cs	MARV entry inh	HCV inh
O=C(NN=C1CCCCCCCCCCC1)c1ccncc1	n	n	n	n	n	n
COC(=O)COc1ccc(S(=O)(=O)N2CCCCCC2)cc1C	n	n	n	n	n	n
O=C(CN1C(=O)c2ccccc2C1=O)Nc1cc(C(=O)O)cc(C(=O)O)c1	n	n	x	n	x	n
Clc1ccc(-c2cn3cc(Cl)ccc3n2)cc1	74	n	x	42	x	n
FC(F)(F)c1nnc(-c2ccccc2)nc1N1CCOCC1	n	n	n	n	n	n
Cc1cc(C(=O)COC(=O)c2ccncc2)c(C)n1Cc1ccco1	116	n	u	44	n	n
Cc1ccnc(N/N=C/c2ccco2)n1	n	x	u	41	u	n
CCc1ccc(NC(=O)C(C)OC(=O)c2ccc(NS(=O)(=O)c3ccc(C)c([N+](=O)[O-])c3)cc2)cc1 (stereo not drawn)	n	n	u	n	u	11µM
COc1ccccc1CN1C(=O)[C@H]2Cc3c([nH]c4ccccc34)C(C)(C)N2C1=O	x	n	x	x	x	x
O=C(Nc1ccccc1)OCCN1CCN(Cc2ccccc2)CCC1=O	n	n	n	n	n	n
Oc1ccc2ccccc2c1N=Nc1ccccn1	n	u	8.9µM	n	u	8.9µM
NC(=O)c1ccccc1-c1nc(-c2ccccc2)no1	95	n	n	44	n	n
CC(C(=O)c1ccccc1)n1c(N2CCOCC2)nc2c1c(=O)n(C)c(=O)n2C (stereo not drawn)	n	n	n	n	n	n
COc1ccc(OCCC(=O)Nc2ccccc2)cc1	26	n	x	17	x	n
CC1C(=O)N(Cc2cn(CCC3OCCO3)nn2)CCS(=O)(=O)N1Cc1ccc(-c2ccc(F)nc2)cc1 (stereo not drawn)	x	n	x	x	x	x
O=C(Nc1ccc2ccccc2c1)c1ccccc1Cl	x	n	x	x	x	x
CC(Nc1cc(N2CCN(S(C)(=O)=O)CC2)ccc1[N+](=O)[O-])c1ccccc1 (stereo not drawn)	n	n	u	n	n	u
COc1ccc(-c2ccc(SCC(=O)Nc3cc(C)on3)nn2)cc1OC	100	n	n	22	u	n
O=C(NN=C1C2CC3CC(C2)CC1C3)c1ccccc1O	n	n	x	19	n	n
On1ccccc1=S	x	u	x	x	x	6.31µM
CCOC(=O)c1sc2ncnc(NCC(c3cccs3)N(C)C)c2c1C (stereo not drawn)	n	n	n	24	u	10µM
O=C(Nc1cccc([N+](=O)[O-])c1)NC1CCCCCCC1	81	n	u	32	u	u
Cc1ccc(Nc2nc(N)nc(CN3CCCCCC3)n2)cc1	n	n	n	n	n	n
CCN=c1scc(C)n1/N=C/c1ccsc1	104	n	n	47	n	n
COc1ccc(/C=C2/N=C(SCC(=O)Nc3cc(C)on3)N(c3ccccc3)C2=O)cc1	n	n	n	n	n	n
SMILES	Shiga inhibitor	FMDV antiviral	LASV entry inh	Cycloheximide cs	MARV entry inh	HCV inh
CCCn1c(=S)[nH]c2cc(C(=O)N3CCc4ccccc43)ccc2c1=O	n	n	n	n	u	u
COc1ccc(NC(=O)C2=C(C)NC(=S)NC2c2ccc(O)c(OC)c2)cc1 (stereo not drawn)	n	n	n	n	u	n
CC(=O)N1CCN(c2ccc(NC(=S)NC(=O)/C=C/c3ccccc3)cc2)CC1	n	x	x	n	x	n
CCn1c(=O)cc(OCC(=O)NC2CC2)c2ccccc21	n	n	x	n	x	n
CC(C)(C)NC(=O)c1ccc2c(c1)CCO2	n	n	x	n	x	n
COc1ccc(N2CCN(C(=O)CSc3nnnn3-c3ccc4c(c3)OCCO4)CC2)cc1	n	x	2.91µM	n	n	7.94µM
O=C(CSc1ccccc1)Nc1ccc2sccc2c1	45	n	x	45	x	n
